Measured values published in PubChem BioAssay (NCATS).
Several values for one entry are separate records, joined by “and”; a condition that tells them apart may be missing. Identical values can stand only once. Results filed as inconclusive are left out. A number with no mark means an inactive call. Activity calls are given as the source filed them. Calls come from the whole dose curve; as a rule, active = well fitted inhibition curve with a large enough effect in the signal ratio, with a control signal flat (not every such curve was filed as active); inconclusive = small, poorly fitted or top-dose-only effect, or effect the other way, or a change in a side signal; inactive = no such curve, though single readings can be large or run the other way; the % refers to the signal ratio.

Target: Retinoic acid receptor RXR-alpha (Homo sapiens) (UniProt P19793)
Sequence (P19793 whole entry, looked up): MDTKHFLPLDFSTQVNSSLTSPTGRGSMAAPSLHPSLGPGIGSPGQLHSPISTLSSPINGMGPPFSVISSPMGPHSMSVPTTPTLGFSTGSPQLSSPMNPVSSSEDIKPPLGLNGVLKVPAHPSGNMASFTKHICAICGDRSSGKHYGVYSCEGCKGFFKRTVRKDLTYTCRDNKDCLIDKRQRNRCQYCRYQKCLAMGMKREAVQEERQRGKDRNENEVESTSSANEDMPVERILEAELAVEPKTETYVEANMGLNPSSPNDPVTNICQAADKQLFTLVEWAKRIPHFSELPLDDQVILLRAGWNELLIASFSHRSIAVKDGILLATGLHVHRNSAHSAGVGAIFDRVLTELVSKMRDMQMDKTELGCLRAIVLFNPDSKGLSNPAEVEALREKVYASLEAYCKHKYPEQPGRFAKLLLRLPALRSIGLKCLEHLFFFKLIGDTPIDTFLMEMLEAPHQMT
Assay: qHTS assay for small molecule antagonists of retinoid X receptor alpha signaling (AID 588546)
Conditions: HEK293T RXRa-UAS-bla, beta-lactamase ratio, antagonist mode
Source text: NIH Chemical Genomics Center [NCGC] U.S. Environmental Protection Agency [EPA] National Institutes of Environmental Health Sciences [NIEHS] National Toxicology Program [NTP] NCGC Assay Overview The Retinoid X receptor (RXR), a nuclear hormone receptor is expressed in liver, spleen, placenta, epidermis, central nervous system. These receptors are able to form homo and heterodimers with other nuclear receptors and due to this heterodimerizing ability, RXR functions as master regulators producing diverse physiological effects. Three subtypes of RXR exist; alpha, beta and gamma. Retinoid X receptor alpha (RXR-alpha) has potential roles in metabolic signaling pathways, skin alopecia, dermal cysts, cardiac development, insulin sensitization etc. Therefore screening environmental chemicals on RXR-alpha signaling can be used for the studies focused on such therapeutic applications.
NCGC Assay Protocol Summary Using a beta-lactamase reporter-gene under control of Retinoid X receptor--alpha (RXR-alpha) response element, a cell-based assay [GeneBLAzer (RXR-alpha -UAS-bla assay developed by Invitrogen] was used to measure RXR-alpha ligands signaling. GeneBLAzer RXR-alpha -UAS-bla HEK293T cells were used with assay medium containing 2% charcoal-stripped FBS. The assay was performed in clear bottom black Greiner 1536-well plates. Library compounds were measured for their ability to inhibit the reporter gene activity. Compounds were screened in a titration series in 1536-well format. The fluorescence intensity (405 nm excitation, 460/530 nm emission) was measured using an EnVision plate reader. Data was normalized relative to 9-cis-retinoic acid control (500 nM, 100%), and DMSO only wells (basal, 0%). Concentration-response titration points for each compound were fitted to the Hill equation yielding concentrations of half-maximal inhibition (IC50) and maximal response (efficacy) values. qHTS protocol for RXR-alpha beta-lactamase assay in antagonist mode [Step] [Parameter] [Value] [Description] 1. Reagent; 5 uL; 2500 cells/well 2. Incubation; 37 C for 4 hrs 3. Compounds; 23 nL; 0.59 nM to 92 uM 4. Controls (DMSO); 23 nL 5. Agonist (Stimulator); 1uL; 9-cis-retinoic acid at 500 nM and 100 nM final concentrations 6. Incubation; 37 C for 18 hrs 7. Detection reagent; 1 uL of CCF4-dye 8. Incubation; RT for 2 hrs 9. Detection; Fluorescence; Envision plate reader
% is set by controls: 0 for no effect and ±100 for the full control effect.

SMILES | max response | Potency
CNC(=O)O/N=C(\C)SC | 8.15% | 
[CH3][Sn]([Cl])([Cl])[Cl] | -14.8% | 
CCC[CH2][Sn]([CH2]CCC)([CH2]CCC)[CH2]CCC | 4.03% | 
CCCCOCCOC(C)=O | -8.99% | 
O=C(O)C(F)(F)C(F)(F)C(F)(F)C(F)(F)C(F)(F)C(F)(F)C(F)(F)C(F)(F)C(F)(F)F | 20.8% | 
O=C1NCCN1Cc1ccc(Cl)nc1 | -5.19% | 
CCCCCCCCCCCC#N | 4.86% | 
CCOP(=O)(SC(C)CC)N1CCSC1=O (stereo not given) | 14.8% | 
O=C(NC(=O)c1c(F)cccc1F)Nc1ccc(Cl)cc1 | -3.02% | 
CC1(C)C(C(=O)OC(C#N)c2cccc(Oc3ccccc3)c2)C1(C)C (stereo not given) | -14.5% | 
C#CCN1CC(=O)N(COC(=O)[C@@H]2[C@@H](C=C(C)C)C2(C)C)C1=O | -19.9% | 
CC(C)COP(=O)(OCC(C)C)OCC(C)C | 3.45% | 
C/C(=N\NC(=O)Nc1cc(F)cc(F)c1)c1ncccc1C(=O)O | -18.2% and 0.0153% | 
CCOc1ccc(C(C)(C)COCc2cccc(Oc3ccccc3)c2)cc1 | -7.6% | 
C=CC(=O)OCC(CO)(COC(=O)C=C)COC(=O)C=C |  | 5.62 µM (active)
CCSC(C)CC1CC(=O)C(/C(CC)=N/OC/C=C/Cl)=C(O)C1 (stereo not given) | 0.139% | 
CCS(=O)(=O)c1cccnc1S(=O)(=O)NC(=O)Nc1nc(OC)cc(OC)n1 | 8.72% | 
CC(=NC#N)N(C)Cc1ccc(Cl)nc1 | -19.1% | 
OC(Cn1cncn1)(c1ccc(F)cc1)c1ccccc1F (stereo not given) | -2.11% | 
CNC(=O)O/N=C(\SC)C(=O)N(C)C | -20.9% | 

SMILES | max response | Potency
CC(Oc1cc(Cl)c(Cl)cc1Cl)C(=O)O (stereo not given) | 1.54% | 
OC(c1ccc(Cl)cc1)(c1ccc(Cl)cc1)C(Cl)(Cl)Cl | 3.94% | 
CCOP(=S)(OCC)OC(Cl)C(Cl)(Cl)Cl (stereo not given) | -15% | 
CC1(C)[C@H](C(=O)O[C@H](C#N)c2cccc(Oc3ccccc3)c2)[C@@H]1/C=C(\Cl)C(F)(F)F | -28.2% | 
CNC(=O)Oc1cc(C)cc(C(C)C)c1 | -3.46% | 
NS(=O)(=O)C(F)(F)C(F)(F)C(F)(F)C(F)(F)C(F)(F)C(F)(F)C(F)(F)C(F)(F)F | -55.1% | 
CNC(=O)O/N=C/C(C)(C)S(C)(=O)=O | 0.762% | 
CCOP(=S)(OCC)SC(CCl)N1C(=O)c2ccccc2C1=O (stereo not given) | 7.55% | 
CCNP(=S)(OC)O/C(C)=C/C(=O)OC(C)C (stereo not given) | 3.14% | 
CNc1cnn(-c2cccc(C(F)(F)F)c2)c(=O)c1Cl | 8.14% | 
CCOP(=S)(Oc1cnc(C(C)(C)C)nc1)OC(C)C (stereo not given) | 1.44% | 
Clc1ccc([C@]2(Cn3cncn3)C[C@H](Br)CO2)c(Cl)c1 | -14.1% and -9.34% | 
CC(C)CCCCCCOC(=O)c1ccccc1C(=O)OCCCCCCC(C)C | -4.29% | 
ClCc1ccccc1Cl | 0.106% | 
ClC1=C(Cl)C2(Cl)C3C4OC4C(Cl)C3C1(Cl)C2(Cl)Cl (stereo not given) | -6.75% | 
O=C(Nc1ccccc1)Nc1cnns1 | -46.6% | 
CCOP(=O)(SC(C)CC)SC(C)CC (stereo not given) | -13.8% | 
O=[N+]([O-])C(Br)Br | 3.78% | 
CCNC(=O)NC(=O)/C(C#N)=N/OC | 12.8% | 
COc1cnc(OC)n2nc(NS(=O)(=O)c3c(OCC(F)F)cccc3C(F)(F)F)nc12 | -13.9% | 
